In PubChem BioAssay:
Several values for one entry are separate records, joined by “and”; a condition that tells them apart may be missing. Equal values may be shown once. Results filed as inconclusive are left out. For some of these results: Measured potencies and affinities stand elsewhere. Activity calls are given as the source filed them. Unless noted, the rule behind the calls is not given here.

Columns and labels:
[1] = system: Aerobactin synthetase IucA (Klebsiella pneumoniae); assay: inhibition of K. pneumoniae IucA enzyme – biochemical, Tocris library, absorbance (AID 1345561); details: purified IucA enzyme assay, absorbance (OD) read-out; stronger effect = lower value;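 tested at 8 µM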;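 note: 100% = enzyme without compound and 0% = no enzyme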
[2] = antimalarial activity against Dd2 strain (AID 2302;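 active = growth inhibition above 50% at the single 2 µM test dose, taken to imply half-maximal potency below 2 µM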;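 note: 0% = DMSO untreated growth and 100% = chloroquine plus artemisinin killed control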); details: P. falciparum Dd2 in RBCs, LDH growth readout, 72 h; at 2 µM; stronger effect = higher value
[3] = target: L-lactate dehydrogenase (Plasmodium falciparum (isolate CDC / Honduras)) (UniProt Q27743); assay: PfLDH activity inhibition – cell lysate, 3D7 strain, counter-screen for P. falciparum growth inhibition project (AID 2304);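 note: 0% = vehicle and 100% = reference inhibitor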; details: P. falciparum 3D7 crude extract, LDH APAD/NBT absorbance; at 2 µM; stronger effect = higher value
[4] = target: Calcium-dependent protein kinase 1 (Plasmodium falciparum (isolate 3D7)) (UniProt P62344); assay: PfCDPK1 kinase inhibitors, biochemical, TCAMS library (AID 1159585; cut-off not given, nearly all actives have IC50 up to about 0.98 µM;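 note: inhibitors leave more ATP so luminescence rises with inhibition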); details: recombinant PfCDPK1, Kinase-Glo ATP depletion luminescence
[5] = target: Plasmodium falciparum protein kinase 6 (PK6, PF3D7_1337100) (UniProt Q8IDW1); assay: PfPK6 kinase inhibitors, biochemical, TCAMS library (AID 1159586); details: recombinant PfPK6, Kinase-Glo ATP depletion luminescence
[6] = target: Protein kinase 7 (PK7), Plasmodium falciparum 3D7 (PF3D7_0213400) (UniProt Q7YTF7); assay: inhibition of Plasmodium PK7 catalytic activity – biochemical, TCAMS antimalarial set, Kinase-Glo luminescence (AID 1159587); details: recombinant PfPK7, Kinase-Glo ATP depletion luminescence
[7] = target: Calcium-dependent protein kinase 4 (Plasmodium falciparum (isolate 3D7)) (UniProt Q8IBS5); assay: PfCDPK4 kinase inhibitors, biochemical, TCAMS library (AID 1159588; cut-off not given, nearly all actives have IC50 up to about 0.91 µM); details: recombinant PfCDPK4, Kinase-Glo ATP depletion luminescence
[8] = chitosan synthesis blockers in C. neoformans – flow cytometry, Cibacron Brilliant Red staining (AID 1347148); details: Cryptococcus neoformans chitosan, stronger effect = lower value; at 99.1 µM unless noted;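 note: compound exposure lasted three days at 37 degrees C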
[9] = target: ATP-dependent translocase ABCB1 (Homo sapiens) (UniProt P08183); assay: P-glycoprotein substrate transport blockade – cell-based (AID 377; in the data active = fluorescence slope change above about 50%); details: MDR1-expressing cells, fluorescent substrate accumulation slope; stronger effect = higher value; concentration not given here
[10] = P. berghei load reduction in hepatocytes – cell-based, HepG2, luciferase luminescence, HepG2 viability, primary screen (AID 624349; in the data active = parasite load remaining mostly below about 12%, no sharp cut-off; inactive = mostly above about 10%;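 note: 100% = mean of DMSO negative control wells on the same plate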); details: P. berghei liver stage in HepG2, luciferase luminescence, concentration not given here; parasite load remaining: stronger effect = lower value; viability: measured here: HepG2 viability without parasites
[11] = system: Neuropilin-2 / VEGF-C interaction (human); assay: small molecules blocking Neuropilin-2/VEGF-C interaction – biochemical, microplate binding format, z-score (AID 743281); details: microplate NRP2/VEGF-C binding assay; stronger effect = lower value
[12] = viability loss in pontine glioma line – cell-based, SU-DIPG-IV, MIPE4.0, CellTiter-Glo, qHTS, dose response (AID 1347063; cut-off not given, nearly all actives have AC50 up to about 30 µM;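 note: compound exposure lasted 48 hours before the viability readout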); details: CellTiter-Glo ATP luminescence
[13] = growth inhibition, single agents and combos, LFS_MB_1R, cell-based, cisplatin or BGB combos, synergistic combos for chromothripsis tumors (AID 1671452; in the data active = inhibition above about 80%;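 note: cells exposed for 96 hours before readout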); details: LFS_MB_1R medulloblastoma cells, stronger effect = higher value
[14] = growth inhibition, single agents and combos, CRL2098, cell-based, BGB or cisplatin IC20 combos, synergistic combos for chromothripsis tumors (AID 1671454; in the data active = inhibition above about 80%;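 note: cells exposed for 96 h before readout; 0% = vehicle DMSO and 100% = killing by high DMSO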); details: CRL2098 osteosarcoma cells, drug combinations, stronger effect = higher value
[15] = growth inhibition, single agents and combos, HD-MB03, cell-based, BGB or cisplatin IC20 combos, synergistic combos for chromothripsis tumors (AID 1671455; in the data active = inhibition above about 83%;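 note: 0% = vehicle DMSO and 100% = high DMSO as cytotoxic control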); details: HD-MB03 medulloblastoma cells, stronger effect = higher value
[16] = growth inhibition, single agents and combos, UWB1.289, cell-based, BGB or cisplatin combos, synergistic combos for chromothripsis tumors (AID 1671456; in the data active = inhibition above about 80%;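 note: cells exposed to compound for four days; 0% = vehicle DMSO and 100% = killing by high DMSO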); details: UWB1.289 ovarian carcinoma cells, stronger effect = higher value
[17] = growth inhibition, single agents and combos, LFS_MB_2R, cell-based, cisplatin combos, synergistic combos for chromothripsis tumors (AID 1671457; in the data active = inhibition above about 80%;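 note: cells exposed to compound for four days before readout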); details: LFS_MB_2R medulloblastoma cells, stronger effect = higher value
[18] = UWB1.289_BRCA1 ovarian cancer growth, cell-based, BGB or cisplatin combinations (AID 1671459; in the data active = inhibition above about 80%); details: UWB1.289 BRCA1 ovarian carcinoma, drug combinations, stronger effect = higher value
[19] = drug combination toxicity in non-malignant astrocytes – cell-based, BGB or cisplatin IC20 combos, cytotoxicity control for chromothriptic childhood tumor combination screen (AID 1671460; in the data active = inhibition above about 80%;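 note: cells exposed to compounds for 96 hours before viability readout; 0% = vehicle and 100% = killing control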); details: Human astrocytes, viability inhibition, drug combinations, at 0.5 µM, stronger effect = higher value
[20] = compounds altering HSF1 focus formation in cells – imaging, Selleck Cancer Library (AID 1347162; in the data active = plate-normalised HSF1 focus index below about 0.46); details: human cells, HSF1 nuclear foci imaging, at 10 µM; SSMD: measured here: HSF1 foci SSMD mean; cell count: measured here: cell number; plate-normalised HSF1 focus index: stronger effect = lower value
[21] = measured here: combination with BGB IC40, at 0.05 µM
[22] = measured here: combination with cisplatin, at 0.5 µM
[23] = measured here: combination with cisplatin, at 5 µM
[24] = measured here: combination with BGB at IC20, at 0.5 µM
[25] = measured here: combination with cisplatin at IC20, at 0.5 µM
[26] = measured here: combo with BGB at IC20, at 0.5 µM
[27] = measured here: combo with cisplatin at IC20, at 0.5 µM
[28] = measured here: inhibition with BGB combination, at 0.05 µM
[29] = measured here: inhibition with cisplatin combination, at 0.05 µM
[30] = BGB combination, concentration series, at 5 µM
[31] = cisplatin combination, concentration series, at 5 µM
[32] = measured here: combo with BGB IC20
[33] = measured here: combo with cisplatin IC20

ATP-dependent translocase ABCB1 (Homo sapiens), sequence (P08183 whole entry, looked up): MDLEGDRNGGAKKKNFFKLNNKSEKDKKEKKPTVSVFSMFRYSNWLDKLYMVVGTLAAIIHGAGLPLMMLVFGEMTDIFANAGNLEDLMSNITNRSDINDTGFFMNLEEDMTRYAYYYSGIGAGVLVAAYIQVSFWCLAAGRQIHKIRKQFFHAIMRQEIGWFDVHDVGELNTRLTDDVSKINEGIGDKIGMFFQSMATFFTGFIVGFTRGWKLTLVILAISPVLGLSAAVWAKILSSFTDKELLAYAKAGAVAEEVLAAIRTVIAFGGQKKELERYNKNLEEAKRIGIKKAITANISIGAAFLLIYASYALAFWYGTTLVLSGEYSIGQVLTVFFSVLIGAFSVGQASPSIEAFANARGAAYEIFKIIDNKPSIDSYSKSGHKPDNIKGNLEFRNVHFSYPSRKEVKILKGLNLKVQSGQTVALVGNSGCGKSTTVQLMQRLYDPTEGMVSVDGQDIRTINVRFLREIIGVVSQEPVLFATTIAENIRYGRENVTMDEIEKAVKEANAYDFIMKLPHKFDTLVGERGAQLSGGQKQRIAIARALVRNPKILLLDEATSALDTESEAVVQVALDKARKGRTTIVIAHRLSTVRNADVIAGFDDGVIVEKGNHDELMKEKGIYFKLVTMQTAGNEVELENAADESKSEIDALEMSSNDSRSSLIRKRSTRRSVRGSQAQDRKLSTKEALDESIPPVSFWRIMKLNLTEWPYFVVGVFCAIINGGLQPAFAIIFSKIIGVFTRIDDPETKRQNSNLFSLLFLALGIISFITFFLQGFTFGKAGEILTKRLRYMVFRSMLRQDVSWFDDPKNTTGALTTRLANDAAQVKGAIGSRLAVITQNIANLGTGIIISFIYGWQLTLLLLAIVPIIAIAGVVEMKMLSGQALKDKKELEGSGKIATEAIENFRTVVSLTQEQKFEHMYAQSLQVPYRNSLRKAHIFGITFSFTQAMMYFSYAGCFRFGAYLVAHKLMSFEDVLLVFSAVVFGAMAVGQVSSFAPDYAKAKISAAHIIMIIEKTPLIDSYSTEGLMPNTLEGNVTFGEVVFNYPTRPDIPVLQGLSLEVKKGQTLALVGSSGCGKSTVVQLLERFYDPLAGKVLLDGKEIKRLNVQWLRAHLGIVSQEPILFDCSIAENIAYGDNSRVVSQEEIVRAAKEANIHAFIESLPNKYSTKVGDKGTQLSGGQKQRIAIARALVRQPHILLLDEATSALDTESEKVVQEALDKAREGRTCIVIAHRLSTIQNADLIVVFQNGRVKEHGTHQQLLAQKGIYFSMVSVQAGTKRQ
Plasmodium falciparum protein kinase 6 (PK6, PF3D7_1337100), sequence (Q8IDW1 1-305): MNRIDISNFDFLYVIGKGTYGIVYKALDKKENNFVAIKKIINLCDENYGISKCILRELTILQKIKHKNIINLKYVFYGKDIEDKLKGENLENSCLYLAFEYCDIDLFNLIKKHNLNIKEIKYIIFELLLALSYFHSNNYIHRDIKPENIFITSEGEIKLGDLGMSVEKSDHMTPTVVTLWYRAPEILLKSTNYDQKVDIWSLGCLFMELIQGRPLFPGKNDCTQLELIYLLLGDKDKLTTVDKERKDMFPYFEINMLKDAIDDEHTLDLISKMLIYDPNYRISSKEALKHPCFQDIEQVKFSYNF
Protein kinase 7 (PK7), Plasmodium falciparum 3D7 (PF3D7_0213400), sequence (Q7YTF7 1-343): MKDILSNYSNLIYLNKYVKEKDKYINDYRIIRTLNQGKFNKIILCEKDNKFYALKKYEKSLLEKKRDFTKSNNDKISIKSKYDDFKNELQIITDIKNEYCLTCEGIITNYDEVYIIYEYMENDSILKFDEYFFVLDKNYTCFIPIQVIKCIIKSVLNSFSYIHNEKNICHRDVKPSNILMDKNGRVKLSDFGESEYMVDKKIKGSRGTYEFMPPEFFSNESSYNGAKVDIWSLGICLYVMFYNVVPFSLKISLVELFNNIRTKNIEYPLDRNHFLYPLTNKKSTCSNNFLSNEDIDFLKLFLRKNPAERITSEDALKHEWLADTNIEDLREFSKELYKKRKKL
L-lactate dehydrogenase (Plasmodium falciparum (isolate CDC / Honduras)), sequence (Q27743 whole entry, looked up): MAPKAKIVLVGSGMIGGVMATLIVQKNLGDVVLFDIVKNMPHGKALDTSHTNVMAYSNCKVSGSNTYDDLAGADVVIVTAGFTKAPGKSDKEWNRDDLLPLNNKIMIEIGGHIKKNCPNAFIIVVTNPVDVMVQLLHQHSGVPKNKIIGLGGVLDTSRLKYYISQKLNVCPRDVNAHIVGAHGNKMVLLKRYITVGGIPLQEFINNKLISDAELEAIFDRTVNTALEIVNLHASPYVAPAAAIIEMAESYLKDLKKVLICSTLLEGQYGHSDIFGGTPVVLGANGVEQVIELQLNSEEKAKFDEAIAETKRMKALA
Calcium-dependent protein kinase 4 (Plasmodium falciparum (isolate 3D7)), sequence (Q8IBS5 whole entry, looked up): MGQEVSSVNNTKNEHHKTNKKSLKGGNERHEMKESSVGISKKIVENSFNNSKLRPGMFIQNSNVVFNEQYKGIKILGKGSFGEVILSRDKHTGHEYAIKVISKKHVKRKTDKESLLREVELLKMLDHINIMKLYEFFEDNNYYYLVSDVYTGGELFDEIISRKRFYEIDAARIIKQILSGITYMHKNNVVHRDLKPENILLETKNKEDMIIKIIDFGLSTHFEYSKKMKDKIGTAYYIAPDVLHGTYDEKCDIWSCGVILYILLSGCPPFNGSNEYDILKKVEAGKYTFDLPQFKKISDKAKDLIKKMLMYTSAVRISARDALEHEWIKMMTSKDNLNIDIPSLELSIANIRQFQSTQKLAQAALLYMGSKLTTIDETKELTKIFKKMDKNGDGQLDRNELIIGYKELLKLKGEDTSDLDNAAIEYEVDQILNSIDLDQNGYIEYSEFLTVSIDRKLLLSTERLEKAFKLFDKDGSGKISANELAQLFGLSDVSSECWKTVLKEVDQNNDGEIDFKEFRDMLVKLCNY
Calcium-dependent protein kinase 1 (Plasmodium falciparum (isolate 3D7)), sequence (P62344 whole entry, looked up): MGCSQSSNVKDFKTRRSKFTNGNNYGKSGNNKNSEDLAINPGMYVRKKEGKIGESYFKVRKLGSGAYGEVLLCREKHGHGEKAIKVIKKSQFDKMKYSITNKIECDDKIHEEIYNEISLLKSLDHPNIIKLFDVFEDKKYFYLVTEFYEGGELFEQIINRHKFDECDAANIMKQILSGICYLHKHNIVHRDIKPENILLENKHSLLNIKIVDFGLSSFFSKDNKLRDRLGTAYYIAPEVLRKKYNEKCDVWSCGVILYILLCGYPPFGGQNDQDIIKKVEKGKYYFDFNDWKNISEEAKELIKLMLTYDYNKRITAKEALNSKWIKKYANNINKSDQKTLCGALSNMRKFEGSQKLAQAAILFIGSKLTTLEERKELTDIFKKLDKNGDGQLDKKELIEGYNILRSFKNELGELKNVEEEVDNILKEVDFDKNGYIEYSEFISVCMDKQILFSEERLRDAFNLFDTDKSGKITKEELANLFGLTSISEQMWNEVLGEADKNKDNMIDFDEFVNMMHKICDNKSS

CC1=C(CC(=O)O)c2cc(F)ccc2/C1=C\c1ccc(S(C)=O)cc1 (stereo not drawn)
remaining activity [1]: 115% (inactive)

NC12CC3CC(CC(C3)C1)C2
growth inhibition [2]: -1% (inactive)
inhibition [3]: -7% (inactive)
outcome [4]: inactive
outcome [5]: inactive
outcome [6]: inactive
outcome [7]: inactive
fold fluorescence [8]: 3.81 [at 330.6 µM] (inactive)

N=C(N)c1ccc(OCCCCCOc2ccc(C(=N)N)cc2)cc1
fluorescence slope change [9]: 28.9% (inactive)
growth inhibition [2]: 98% (active)
inhibition [3]: -2% (inactive)
outcome [4]: inactive
outcome [5]: inactive
outcome [6]: inactive
outcome [7]: inactive

CCOC(=O)[C@H](CCc1ccccc1)N[C@H]1CCc2ccccc2N(CC(=O)O)C1=O
parasite load remaining [10]: 126% (inactive) and 36.1% (inactive) and 94.6% (inactive)
viability [10]: 90.1% and 91.8% and 66.1%
z-score [11]: -0.908 (inactive)
remaining activity [1]: 104% (inactive)
AC50 [12]: 10.5 µM (active)

CC[C@H](C)C(=O)O[C@H]1C[C@@H](C)C=C2C=C[C@H](C)[C@H](CC[C@@H]3C[C@@H](O)CC(=O)O3)[C@H]21
fluorescence slope change [9]: 166% (active)
remaining activity [1]: 113% (inactive)
fold fluorescence [8]: 4.35 [at 123.6 µM] (inactive)

Nc1nc2c(ncn2COCCO)c(=O)[nH]1
remaining activity [1]: 117% (inactive)
outcome [12]: inactive
inhibition ([13]; at 0.5 µM): -33.9% (inactive) and -12.8% (inactive)
inhibition [13, 21]: -30% and -19.3%
inhibition [13, 22]: -22.8% and -6.62%
inhibition [13, 23]: -40.1% and -62.2%
inhibition ([14]; at 0.5 µM): -82.3% (inactive) and -42.2% (inactive)
inhibition [14, 24]: -65.6% and -27.8%
inhibition [14, 25]: -92.2% and -76%
inhibition ([15]; at 0.5 µM): -9.51% (inactive) and -3.72% (inactive)
inhibition [15, 26]: -2.11% and -3.06%
inhibition [15, 27]: -19.5% and -6.04%
inhibition ([16]; at 0.5 µM): -7.84% (inactive) and 5.52% (inactive)
inhibition [16, 28]: -9.01% and -4.82%
inhibition [16, 29]: -11.4% and 12.5%
inhibition ([17]; at 0.5 µM): -16.1% (inactive) and -6.37% (inactive)
inhibition [17, 22]: -14.9% and -19.4%
inhibition [17, 23]: -76% and -8.06%
inhibition [18, 30]: -23.1% and 1.37%
inhibition ([18]; at 0.5 µM): -9.4% (inactive) and 8.78% (inactive)
inhibition [18, 31]: -14.8% and -13.6%
inhibition [19]: -9.43% (inactive) and 7.59% (inactive)
inhibition [19, 32]: -2.39% and 2.09%
inhibition [19, 33]: -29.6% and 5.16%

CC[C@H]1CN2CCc3cc(OC)c(OC)cc3[C@@H]2C[C@@H]1C[C@H]1NCCc2cc(OC)c(OC)cc21
growth inhibition [2]: 99% (active)
inhibition [3]: -3% (inactive)
parasite load remaining [10]: -66.8% (active)
viability [10]: 76.3%
outcome [4]: inactive
outcome [5]: inactive
outcome [6]: inactive
outcome [7]: inactive
AC50 [12]: 0.526 µM (active)

CCC1(c2ccccc2)C(=O)NCNC1=O
remaining activity [1]: 91.8% (inactive)
AC50 [12]: 5.9 µM (active)

CC(C)NCC(O)c1ccc(O)c(O)c1 (stereo not drawn)
remaining activity [1]: 108% (inactive)

CCC(C)(C)C(=O)O[C@H]1C[C@@H](C)C=C2C=C[C@H](C)[C@H](CC[C@@H]3C[C@@H](O)CC(=O)O3)[C@H]21
remaining activity [1]: 114% (inactive)
AC50 [12]: 18.7 µM (active)
SSMD [20]: 1.41
cell count [20]: 7420
plate-normalised HSF1 focus index [20]: 1.09 (inactive)

CCN(CC)CCCC(C)Nc1ccnc2cc(Cl)ccc12 (stereo not drawn)
fluorescence slope change [9]: -4.1% (inactive)
growth inhibition [2]: 96% (active)
inhibition [3]: -1% (inactive)
outcome [4]: inactive
outcome [5]: inactive
outcome [6]: inactive
outcome [7]: inactive

CN1C(C(=O)Nc2ccccn2)=C(O)c2ccccc2S1(=O)=O
z-score [11]: -1.26 (inactive)
remaining activity [1]: 127% (inactive)
fold fluorescence [8]: 4.04 [at 150.9 µM] (inactive)

Oc1ccc(/C=C/c2cc(O)cc(O)c2)cc1
fluorescence slope change [9]: 28.4% (inactive)
z-score [11]: -0.145 (inactive)
remaining activity [1]: 117% (inactive)
fold fluorescence [8]: 7.05 [at 219.1 µM] (inactive)

Cc1noc(NS(=O)(=O)c2ccc(N)cc2)c1C
remaining activity [1]: 91.4% (inactive)
outcome [12]: inactive

CCCCCN=C(N)N/N=C/c1c[nH]c2ccc(OC)cc12
growth inhibition [2]: 2% (inactive)
inhibition [3]: -6% (inactive)
parasite load remaining [10]: 142% (inactive) and 119% (inactive)
viability [10]: 84.9% and 86.2%
outcome [11]: inactive
outcome [4]: inactive
outcome [5]: inactive
outcome [6]: inactive
outcome [7]: inactive

Clc1cccc(Cl)c1NC1=NCCN1
fluorescence slope change [9]: 110% (active)
z-score [11]: 0.177 (inactive)
remaining activity [1]: 106% (inactive)
fold fluorescence [8]: 4.6 [at 217.3 µM] (inactive)

CN(C)CCCN1c2ccccc2CCc2ccc(Cl)cc21
fluorescence slope change [9]: 179% (active)
remaining activity [1]: 96.8% (inactive)
AC50 [12]: 18.7 µM (active)

c1ccc([C@H]2CN3CCSC3=N2)cc1
fluorescence slope change [9]: 63.5% (active)
growth inhibition [2]: 1% (inactive)
inhibition [3]: 5% (inactive)
outcome [4]: inactive
outcome [5]: inactive
outcome [6]: inactive
outcome [7]: inactive

CCN(CC)CCCC(C)Nc1c2ccc(Cl)cc2nc2ccc(OC)cc12 (stereo not drawn)
fluorescence slope change [9]: 75.1% (active)
growth inhibition [2]: 101% (active)
inhibition [3]: 0% (inactive)
outcome [4]: inactive
outcome [5]: inactive
outcome [6]: inactive
outcome [7]: inactive
inhibition ([13]; at 0.5 µM): 3.87% (inactive)
inhibition [13, 21]: -25.2%
inhibition [13, 22]: 4.45%
inhibition [13, 23]: 100%
inhibition ([14]; at 0.5 µM): -21.4% (inactive)
inhibition [14, 24]: -24.3%
inhibition [14, 25]: -28%
inhibition ([15]; at 0.5 µM): 0.06% (inactive)
inhibition [15, 26]: 19%
inhibition [15, 27]: -11.8%
inhibition ([16]; at 0.5 µM): 5.88% (inactive)
inhibition [16, 28]: -7.63%
inhibition [16, 29]: -3.99%
inhibition ([17]; at 0.5 µM): 2.36% (inactive)
inhibition [17, 22]: 15%
inhibition [17, 23]: 96.1%
inhibition [18, 30]: 103%
inhibition ([18]; at 0.5 µM): 1.64% (inactive)
inhibition [18, 31]: 117%
inhibition [19]: -27.9% (inactive)
inhibition [19, 32]: -30.9%
inhibition [19, 33]: -37.3%

O=C1CCC(N2C(=O)c3ccccc3C2=O)C(=O)N1 (stereo not drawn)
fluorescence slope change [9]: 58.2% (active)
remaining activity [1]: 108% (inactive)
outcome [12]: inactive
fold fluorescence [8]: 3.34 [at 193.6 µM] (inactive)

c1ccc(CC2=NCCN2)cc1
growth inhibition [2]: 0% (inactive)
inhibition [3]: -3% (inactive)
outcome [4]: inactive
outcome [5]: inactive
outcome [6]: inactive
outcome [7]: inactive

CCN(CCO)CCCC(C)Nc1ccnc2cc(Cl)ccc12 (stereo not drawn)
growth inhibition [2]: 0% (inactive)
inhibition [3]: -1% (inactive)
parasite load remaining [10]: 156% (inactive) and 84.1% (inactive)
viability [10]: 88.4% and 102%
outcome [4]: inactive
outcome [5]: inactive
outcome [6]: inactive
outcome [7]: inactive
outcome [12]: inactive

CCN(Cc1ccncc1)C(=O)C(CO)c1ccccc1 (stereo not drawn)
fluorescence slope change [9]: 82.5% (active)
remaining activity [1]: 104% (inactive)

CC(=O)CC(c1ccccc1)c1c(O)c2ccccc2oc1=O (stereo not drawn)
parasite load remaining [10]: 43.1% (inactive) and 79.3% (inactive) and 42.7% (inactive)
viability [10]: 95.3% and 65.5% and 98.1%
outcome [12]: inactive

CC1=C(/C=C/C(C)=C/C=C/C(C)=C/C(=O)O)C(C)(C)CCC1
fluorescence slope change [9]: 101% (active)
remaining activity [1]: 104% (inactive)
fold fluorescence [8]: 4.11 [at 10 µM] (inactive)

CN=C(NC#N)NCCSCc1nc[nH]c1C
remaining activity [1]: 118% (inactive)

CCCCNc1cc(C(=O)O)cc(S(N)(=O)=O)c1Oc1ccccc1
fluorescence slope change [9]: 105% (active)
outcome [12]: inactive
fold fluorescence [8]: 4.08 [at 137.2 µM] (inactive)
